This is one part of the list. The true hit rate is not given.
Target: furin, P09958
Experiment: furin cleavage Z-score vs untreated control; higher = more cleavage, active = 3.5 or more, inactive = 1 or less, 8 variable residues between constant flanks
Method in brief: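 Purified furin cleaved 8-mer peptides that were fused to a cDNA oligonucleotide and held on magnetic beads by their N-terminus. Each 0.01 ml reaction used a 1:10 enzyme:substrate ratio in 50 mM HEPES pH 7.5 with CaCl2 and NaCl and ran 7.5, 15 or 30 min. Released DNA was adapter-tagged by PCR and sequenced, and read counts gave abundance. The cleavage Z-score came from log counts against furin-free reactions, lowess-adjusted and scaled by median absolute deviation.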

Chain of furin, P09958 (P09958 whole entry): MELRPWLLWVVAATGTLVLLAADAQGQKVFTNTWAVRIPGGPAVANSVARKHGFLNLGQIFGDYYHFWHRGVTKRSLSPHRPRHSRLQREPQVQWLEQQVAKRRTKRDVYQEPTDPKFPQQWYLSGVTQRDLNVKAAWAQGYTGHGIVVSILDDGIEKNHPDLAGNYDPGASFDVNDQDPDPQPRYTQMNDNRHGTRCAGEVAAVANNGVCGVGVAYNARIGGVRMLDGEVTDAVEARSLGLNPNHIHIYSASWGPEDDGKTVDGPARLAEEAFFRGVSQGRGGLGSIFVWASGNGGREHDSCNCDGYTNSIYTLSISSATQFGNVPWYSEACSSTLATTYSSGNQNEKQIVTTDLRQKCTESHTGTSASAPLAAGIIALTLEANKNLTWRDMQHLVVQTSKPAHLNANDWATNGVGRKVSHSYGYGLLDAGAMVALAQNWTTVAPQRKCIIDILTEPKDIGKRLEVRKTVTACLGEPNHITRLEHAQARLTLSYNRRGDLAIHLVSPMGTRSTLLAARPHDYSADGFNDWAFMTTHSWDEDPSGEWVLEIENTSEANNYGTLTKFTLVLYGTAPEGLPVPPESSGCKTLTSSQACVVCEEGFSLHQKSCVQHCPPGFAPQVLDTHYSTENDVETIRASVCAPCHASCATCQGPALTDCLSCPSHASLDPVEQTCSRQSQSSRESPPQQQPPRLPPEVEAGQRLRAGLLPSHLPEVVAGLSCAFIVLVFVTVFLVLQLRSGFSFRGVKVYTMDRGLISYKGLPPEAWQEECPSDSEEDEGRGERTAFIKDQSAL

| Sequence | furin cleavage Z-score (7.5 min) | furin cleavage Z-score (15 min) | furin cleavage Z-score (30 min) |
| --- | --- | --- | --- |
| CAFDEMEECSAGNASASA [HC1013] | 0.602 (inactive) | 0.715 (inactive) | 0.322 (inactive) |
| CARKNRSHIPAGNASASA [FS-1730] | 0.266 (inactive) | -0.138 (inactive) | -0.417 (inactive) |
| CAREHRSGEPAGNASASA [FS-2004] | -1.1 (inactive) | -0.712 (inactive) | -1.7 (inactive) |
| CARQERNKRFAGNASASA [FS-711] | 8.02 (active) | 9.31 (active) | 10.8 (active) |
| CARIVRSLMPAGNASASA [FS-2956] | 6.15 (active) | 8.67 (active) | 10.9 (active) |
| CAAQAREKRFAGNASASA [FS-1511] | 6.88 (active) | 8.08 (active) | 8.04 (active) |
| CARHLRSKVTAGNASASA [FS-1955] | -0.109 (inactive) | -0.365 (inactive) | 0.464 (inactive) |
| CARHLRSLEPAGNASASA [FS-2420] | 5.02 (active) | 6.47 (active) | 5.66 (active) |
| CAHIFRKRRPAGNASASA [FS-439] | -0.371 (inactive) | -0.427 (inactive) | -0.596 (inactive) |
| CAEVPCHRPEAGNASASA [HC2412] | 1.1 | 0.551 (inactive) | -0.217 (inactive) |
| CAEVICHRPSAGNASASA [HC2344] | -0.36 (inactive) | -0.916 (inactive) | 1.17 |
| CALTPCSGSWAGNASASA [HC1825] | -0.28 (inactive) | -0.817 (inactive) | -0.734 (inactive) |
| CARHLREVGDAGNASASA [FS-1715] | 2.58 | 3.76 (active) | 3.94 (active) |
| CARQNRGFRAAGNASASA [FS-3040] | -0.161 (inactive) | 0.266 (inactive) | 0.111 (inactive) |
| CARHKRGRGDAGNASASA [FS-1714] | 0.301 (inactive) | 2.2 | 1.5 |
| CARQNRWKRQAGNASASA [FS-956] | 13.6 (active) | 16.1 (active) | 9.49 (active) |
| CARQNREKRFAGNASASA [FS-493] | 8.07 (active) | 9.73 (active) | 9.9 (active) |
| CATELDGVRLAGNASASA [HC1222] | -1.97 (inactive) | -0.317 (inactive) | -1.04 (inactive) |
| CARQNRSVRLAGNASASA [FS-1916] | 2.12 | 3.53 (active) | 4 (active) |
| CAVEIRQVGDAGNASASA [HC1206] | -0.56 (inactive) | -1.09 (inactive) | -1.86 (inactive) |
| CAETAGARLVAGNASASA [HC829] | 1.45 | 1.12 | -1.04 (inactive) |
| CAAASCGGVVAGNASASA [HC568] | -0.496 (inactive) | -0.825 (inactive) | 0.0661 (inactive) |

| Sequence | furin cleavage Z-score (7.5 min) | furin cleavage Z-score (15 min) | furin cleavage Z-score (30 min) |
| --- | --- | --- | --- |
| CAVVCCSMNYAGNASASA [HC2081] | -0.198 (inactive) | -1.19 (inactive) | -1.03 (inactive) |
| CALFYHHKFNAGNASASA [HC381] | -0.625 (inactive) | -2.1 (inactive) | -0.731 (inactive) |
| CARHLREKRFAGNASASA [FS-706] | 6.75 (active) | 9.12 (active) | 10.1 (active) |
| CARHLRANMTAGNASASA [FS-2939] | -0.54 (inactive) | -1.02 (inactive) | -1.63 (inactive) |
| CARHLRNVYAAGNASASA [FS-2940] | 0.638 (inactive) | -0.594 (inactive) | 1.3 |
| CAMEDCSQHLAGNASASA [HC1711] | 0.722 (inactive) | 2.02 | 1.16 |
| CAIITSLTGRAGNASASA [HC682] | -0.473 (inactive) | 0.458 (inactive) | 0.0661 (inactive) |
| CARLEVVTSTAGNASASA [HC2273] | 0.609 (inactive) | 1.11 | -1.08 (inactive) |
| CARNARHADGAGNASASA [FS-3002] | 3.28 | 5.44 (active) | 3.84 (active) |
| CARNARNVSQAGNASASA [FS-3003] | 4.25 (active) | 6.14 (active) | 5.98 (active) |
| CARNARIVHLAGNASASA [FS-1755] | 0.861 (inactive) | 0.108 (inactive) | -0.00636 (inactive) |
| CARLARFADGAGNASASA [FS-2429] | -1.13 (inactive) | 2.8 | 0.514 (inactive) |
| CAAQPGYPWPAGNASASA [HC199] | 0.109 (inactive) | 0.367 (inactive) | 0.143 (inactive) |
| CAEYPVGSQLAGNASASA [HC1237] | -1.22 (inactive) | -1.49 (inactive) | -1.3 (inactive) |
| CARQKRSIHEAGNASASA [FS-3036] | 9.78 (active) | 11 (active) | 9.29 (active) |
| CARQKRSMEEAGNASASA [FS-3260] | 7.94 (active) | 7.89 (active) | 8.14 (active) |
| CAVEKRGVHEAGNASASA [FS-1813] | -1.62 (inactive) | -0.803 (inactive) | -0.675 (inactive) |
| CARQTRSSTEAGNASASA [FS-2174] | 0.51 (inactive) | 2.13 | 2.17 |
| CASTPCSAHEAGNASASA [HC2572] | -0.869 (inactive) | -0.151 (inactive) | 0.67 (inactive) |
| CAREFDEMEEAGNASASA [HC1012] | -0.916 (inactive) | -1.39 (inactive) | -1.93 (inactive) |
| CARQKRSINLAGNASASA [FS-2587] | 7.01 (active) | 6.9 (active) | 10.1 (active) |
| CARVNRSVHEAGNASASA [FS-2244] | 0.826 (inactive) | 3.34 | 3.78 (active) |
